AC50 and outcome data for 4 compounds are collected here from PubChem BioAssay (EPA / NIEHS).

Conditions in all cases: mRNA level, 48 h; actives raise or lower the signal
Read-out in test [1]: Cytochrome P450 (CYP2B6), CYP2B6 (gene 1555)
In words: LTEA_HepaRG_CYP2B6: Life Technologies and Expression Analysis (LTEA) Assay for Cytochrome P450 (CYP2B6) using HepaRG (AID 2283481). In outline: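 HepaRG cells plated 48 h, switched to serum-free induction medium, then dosed 48 h (8 points, half-log from 100 uM, 0.5% DMSO). RNA isolated; CYP2B6 expression measured by qRT-PCR; gain or loss fitted relative to DMSO.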

Read-out in test [2]: Cytochrome P450 2C19 (Homo sapiens) (UniProt P33261)
The test can be described thus: LTEA_HepaRG_CYP2C19: Life Technologies and Expression Analysis (LTEA) Assay for CYP2C19 using HepaRG (AID 2283482). The essentials: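 Transcript levels of CYP2C19 were quantified by qRT-PCR after HepaRG cells were treated for 48 hours with test chemicals up to 100 uM (eight half-log concentrations, 0.5% DMSO vehicle). Gain or loss of signal was fitted relative to DMSO.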

Read-out in another test: CYP2C8 (gene 1558)
In words: LTEA_HepaRG_CYP2C8: Life Technologies and Expression Analysis (LTEA) Assay for CYP2C8 using HepaRG (AID 2283483). The essentials:
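Differentiated HepaRG cells in serum-free induction medium exposed 48 h in duplicate to 8 half-log concentrations from 100 uM in 0.5% DMSO. CYP2C8 mRNA by qRT-PCR normalized to ACTB, GAPDH, POLR2A; bidirectional fit versus DMSO.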

Read-out in another test: CYP2E1 (gene 1571)
In words: LTEA_HepaRG_CYP2E1: Life Technologies and Expression Analysis (LTEA) Assay for CYP2E1 using HepaRG (AID 2283485). In outline:
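HepaRG cells, plated 48 h, then exposed 48 h in serum-free induction medium to eight half-log concentrations from 100 uM in 0.5% DMSO, duplicate. CYP2E1 mRNA by qRT-PCR, normalized to ACTB/GAPDH/POLR2A; bidirectional fit versus DMSO.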

Read-out in test [3]: DNA damage-inducible transcript 3 (DDIT3), DDIT3 (gene 1649)
The test can be described thus: LTEA_HepaRG_DDIT3: Life Technologies and Expression Analysis (LTEA) Assay for DNA damage-inducible transcript 3 (DDIT3) using HepaRG (AID 2283488). In outline: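 HepaRG cells, 48 h after plating, exposed 48 h in serum-free induction medium to 8 half-log concentrations up to 100 uM in 0.5% DMSO, in duplicate. DDIT3 mRNA measured by TaqMan qRT-PCR, normalized to ACTB, GAPDH and POLR2A. Fitted bidirectionally against DMSO.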

Read-out in test [4]: Pro-epidermal growth factor (Homo sapiens) (UniProt P01133)
In words: LTEA_HepaRG_EGF: Life Technologies and Expression Analysis (LTEA) Assay for Epidermal growth factor (EGF) using HepaRG (AID 2283489). The essentials:
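HepaRG, 48 h dosing, 100 uM top, half-log x8, 0.5% DMSO. Readout: TaqMan qRT-PCR (Fluidigm array), housekeeping-normalized. Gain or loss of signal fit vs DMSO.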

Read-out in test [5]: Ezrin (EZR), EZR (gene 7430)
The test can be described thus: LTEA_HepaRG_EZR: Life Technologies and Expression Analysis (LTEA) Assay for Ezrin (EZR) using HepaRG (AID 2283491). In outline: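 EZR transcript levels came from Fluidigm qRT-PCR and were normalized to three housekeeping genes after 48 h chemical exposure of HepaRG cells. Dosing used an 8-point half-log series with a 100 uM top concentration in 0.5% DMSO, tested in duplicate; both directions were fitted versus vehicle.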

Read-out in test [6]: Cytochrome P450 3A7 (Homo sapiens) (UniProt P24462)
In words: LTEA_HepaRG_CYP3A7: Life Technologies and Expression Analysis (LTEA) Assay for CYP3A7 using HepaRG (AID 2283492). The essentials:
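Human HepaRG liver cells, 48 h post-plating, switched to serum-free induction medium and exposed in duplicate for 48 h. Dosing: 100 uM top, half-log dilutions, 8 points, 0.5% DMSO vehicle. Read-out: CYP3A7 mRNA, gain or loss fitted against DMSO baseline.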

Read-out in a further test: CYP3A5 (gene 1577)
The test can be described thus: LTEA_HepaRG_CYP3A5: Life Technologies and Expression Analysis (LTEA) Assay for CYP3A5 using HepaRG (AID 2283493). The essentials: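 HepaRG cells, plated 48 h then in serum-free induction medium, dosed in duplicate for 48 h with eight half-log concentrations up to 100 uM in 0.5% DMSO. Gene mRNA by Fluidigm TaqMan qRT-PCR, normalized to ACTB, GAPDH, POLR2A.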

Read-out in test [7]: Fatty Acid-Binding Protein 1 (FABP1), FABP1 (gene 2168)
The test can be described thus: LTEA_HepaRG_FABP1: Life Technologies and Expression Analysis (LTEA) Assay for Fatty Acid-Binding Protein 1 (FABP1) using HepaRG (AID 2283494). In outline: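 Differentiated human HepaRG cells exposed 48 h in serum-free induction medium to eight half-log concentrations up to 100 uM (0.5% DMSO), duplicate. FABP1 mRNA by qRT-PCR, normalised to ACTB, GAPDH, POLR2A; bidirectional fitting against DMSO.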

Read-out in test [8]: Cytochrome P450 4A22 (Homo sapiens) (UniProt Q5TCH4)
The test can be described thus: LTEA_HepaRG_CYP4A22: Life Technologies and Expression Analysis (LTEA) Assay for Cytochrome P450 4A22 (CYP4A22) using HepaRG (AID 2283495). In outline: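 Readout is CYP4A22 transcript induction or loss, quantified by qRT-PCR and normalized to ACTB, GAPDH and POLR2A. Human HepaRG cells receive test chemicals for 48 h at eight half-log concentrations from 100 uM in 0.5% DMSO.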

Read-out in test [9]: Cytochrome P450 7A1 (Homo sapiens) (UniProt P22680)
In words: LTEA_HepaRG_CYP7A1: Life Technologies and Expression Analysis (LTEA) Assay for Cytochrome P450 7A1 (CYP7A1) using HepaRG (AID 2283496). In outline: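 HepaRG cells plated 48 h, then switched to serum-free induction medium and exposed in duplicate for 48 h to 8-point half-log series from 100 uM in 0.5% DMSO. CYP7A1 mRNA by qRT-PCR (TaqMan), normalized to ACTB/GAPDH/POLR2A; bidirectional fit versus DMSO.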

Read-out in test [10]: Glutathione S-Transferase (GSTA2), GSTA2 (gene 2939)
The test can be described thus: LTEA_HepaRG_GSTA2: Life Technologies and Expression Analysis (LTEA) Assay for Glutathione S-Transferase (GSTA2) using HepaRG (AID 2283497). The essentials:
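Differentiated human HepaRG cells were exposed in duplicate for 48 h in serum-free induction medium, 8 points from 100 uM top in half-log steps, 0.5% DMSO. GSTA2 mRNA was measured by TaqMan qRT-PCR, normalized to ACTB, GAPDH and POLR2A; bidirectional fit versus DMSO.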

Read-out in test [11]: Glutamate-cysteine ligase catalytic (GCLC), GCLC (gene 2729)
In words: LTEA_HepaRG_GCLC: Life Technologies and Expression Analysis (LTEA) Assay for Glutamate-cysteine ligase catalytic (GCLC) using HepaRG (AID 2283498). In outline:
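Differentiated HepaRG cells exposed 48 h in serum-free induction medium, eight-point half-log series topping at 100 uM in 0.5% DMSO, duplicates. GCLC mRNA by qRT-PCR normalized to ACTB, GAPDH and POLR2A, fitted bidirectionally versus DMSO.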

Read-out in test [12]: growth arrest and DNA damage 45 (GADD45G), GADD45G (gene 10912)
In words: LTEA_HepaRG_GADD45G: Life Technologies and Expression Analysis (LTEA) Assay for growth arrest and DNA damage 45 (GADD45G) using HepaRG (AID 2283499). In outline:
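Gain or loss of GADD45G mRNA, quantified by TaqMan qRT-PCR against three housekeeping genes, is fitted in both directions relative to 0.5% DMSO. Human HepaRG cultures receive test chemical for 48 h at up to 100 uM.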

Read-out in test [13]: Glutamate-cysteine ligase regulatory (GCLM), GCLM (gene 2730)
The test can be described thus: LTEA_HepaRG_GCLM: Life Technologies and Expression Analysis (LTEA) Assay for Glutamate-cysteine ligase regulatory (GCLM) using HepaRG (AID 2283500). In outline:
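Differentiated HepaRG cells exposed 48 h in serum-free induction medium to eight half-log concentrations up to 100 uM (0.5% DMSO). GCLM mRNA by TaqMan qRT-PCR, normalized to ACTB, GAPDH and POLR2A; bidirectional fit versus DMSO.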

Read-out in a further test: CYP4A11 (gene 1579)
In words: LTEA_HepaRG_CYP4A11: Life Technologies and Expression Analysis (LTEA) Assay for CYP4A11 using HepaRG (AID 2283486). The essentials: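 HepaRG, 48 h chem exposure, 8 conc (100 uM top, half-log), 0.5% DMSO vehicle; qRT-PCR readout, housekeeping-gene normalized; bidirectional curve fit vs DMSO baseline.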

Read-out in test [14]: Cytochrome P450 3A4 (Homo sapiens) (UniProt P08684)
In words: LTEA_HepaRG_CYP3A4: Life Technologies and Expression Analysis (LTEA) Assay for CYP3A4 using HepaRG (AID 2283487). In outline: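 Differentiated HepaRG cells, plated 48 h, then dosed 48 h in serum-free induction medium with 0.5% DMSO, 8 half-log concentrations up to 100 uM, duplicate. CYP3A4 mRNA by qRT-PCR, normalized to ACTB/GAPDH/POLR2A; bidirectional fit versus DMSO.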

Read-out in test [15]: Early growth response protein 1 (EGR1) transcription factor, EGR1 (gene 1958)
In words: LTEA_HepaRG_EGR1: Life Technologies and Expression Analysis (LTEA) Assay for Early growth response protein 1 (EGR1) transcription factor using HepaRG (AID 2283490). The essentials: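 Differentiated HepaRG cells in serum-free induction medium exposed 48 hours, duplicate, to 8 half-log concentrations up to 100 uM in 0.5% DMSO. EGR1 mRNA measured by TaqMan qRT-PCR, normalized to ACTB, GAPDH, POLR2A; bidirectional fit versus DMSO.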

Activity calls are given as the source filed them. The calls were made as follows: active = hit-call score of the fitted dose curve at least 0.9, where 1 is the maximum; inactive = score below 0.9.

The term AC50 denotes the concentration giving half of the maximal activity seen.

Chain of Cytochrome P450 2C19 (Homo sapiens) (P33261 whole entry, looked up): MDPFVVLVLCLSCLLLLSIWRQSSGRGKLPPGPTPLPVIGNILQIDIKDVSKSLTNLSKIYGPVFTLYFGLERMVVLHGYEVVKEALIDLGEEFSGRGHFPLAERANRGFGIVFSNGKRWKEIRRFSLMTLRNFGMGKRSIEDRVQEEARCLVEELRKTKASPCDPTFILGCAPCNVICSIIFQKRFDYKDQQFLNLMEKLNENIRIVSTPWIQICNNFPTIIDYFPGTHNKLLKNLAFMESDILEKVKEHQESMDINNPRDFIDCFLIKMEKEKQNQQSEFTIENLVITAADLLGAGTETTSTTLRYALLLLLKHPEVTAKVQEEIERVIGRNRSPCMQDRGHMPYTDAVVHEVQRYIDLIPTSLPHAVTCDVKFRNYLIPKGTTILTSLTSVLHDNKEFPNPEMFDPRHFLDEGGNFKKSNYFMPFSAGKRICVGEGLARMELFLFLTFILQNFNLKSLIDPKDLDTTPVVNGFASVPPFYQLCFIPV
Chain of Cytochrome P450 3A7 (Homo sapiens) (P24462 whole entry, looked up): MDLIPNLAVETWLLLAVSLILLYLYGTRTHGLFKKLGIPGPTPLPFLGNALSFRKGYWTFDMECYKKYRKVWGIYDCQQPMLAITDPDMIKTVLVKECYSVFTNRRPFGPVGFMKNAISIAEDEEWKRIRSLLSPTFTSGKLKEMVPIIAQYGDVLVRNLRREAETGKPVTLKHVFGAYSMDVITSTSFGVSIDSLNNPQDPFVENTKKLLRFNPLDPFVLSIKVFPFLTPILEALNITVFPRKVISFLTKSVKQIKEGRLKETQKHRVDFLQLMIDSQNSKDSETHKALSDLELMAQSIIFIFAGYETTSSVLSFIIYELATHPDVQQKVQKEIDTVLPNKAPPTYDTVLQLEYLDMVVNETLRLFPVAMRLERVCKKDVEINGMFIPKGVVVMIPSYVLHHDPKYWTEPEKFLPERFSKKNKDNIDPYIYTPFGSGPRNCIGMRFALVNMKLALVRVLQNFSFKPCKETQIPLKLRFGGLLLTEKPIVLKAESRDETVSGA
Chain of Cytochrome P450 3A4 (Homo sapiens) (P08684 whole entry, looked up): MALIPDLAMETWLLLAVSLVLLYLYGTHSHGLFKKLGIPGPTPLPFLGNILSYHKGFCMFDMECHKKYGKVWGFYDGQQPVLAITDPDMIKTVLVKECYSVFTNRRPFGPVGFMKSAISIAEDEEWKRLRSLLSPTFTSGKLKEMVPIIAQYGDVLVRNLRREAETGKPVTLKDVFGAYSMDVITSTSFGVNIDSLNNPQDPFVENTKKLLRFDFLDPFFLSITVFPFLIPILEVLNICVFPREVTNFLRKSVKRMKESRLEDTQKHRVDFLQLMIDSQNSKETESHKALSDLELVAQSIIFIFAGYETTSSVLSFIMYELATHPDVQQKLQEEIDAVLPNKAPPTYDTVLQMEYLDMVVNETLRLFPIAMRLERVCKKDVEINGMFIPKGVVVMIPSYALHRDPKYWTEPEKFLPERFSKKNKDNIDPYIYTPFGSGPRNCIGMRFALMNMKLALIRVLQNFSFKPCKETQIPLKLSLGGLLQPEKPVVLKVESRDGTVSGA

Consider `c1ccc2cc3ccccc3cc2c1`, for which the concentration at half-maximal activity (AC50) is 13.2 µM (active) in test [1], 50 µM (active) with CYP2E1 (gene 1571) and 13.2 µM (active) in test [6]. For the same compound, the compound was classed as inactive (in test [2]; in the test with CYP2C8 (gene 1558); in test [3]; in test [4]; in [5]; with CYP3A5 (gene 1577)). The outcome in test [7], in test [8], in [9], in [10], in test [11] and in test [12] was inactive. Further, the compound was classed as inactive in [13].

Regarding `CCCCCCOC(=O)CC(CC(=O)OCCCCCC)(OC(=O)CCC)C(=O)OCCCCCC`, in test [1], the AC50 is 12.3 µM (active). The result (in [2]; in the test with CYP2C8 (gene 1558); in test [3]; in [4]; in [5]; in [6]) was inactive. For the same compound, the compound was classed as inactive (with CYP3A5 (gene 1577); in [7]; in [8]; in test [9]; in test [10]; in test [11]). In addition, the compound was classed as inactive in [12] and in [13].

In the case of `CC(C)c1nnc2ccc(-c3ocnc3-c3cc(F)ccc3F)cn12`, the AC50 in [1] is 0.619 µM (active); in test [2], 91.6 µM (active); in the test with CYP2C8 (gene 1558), 82.6 µM (active); with CYP4A11 (gene 1579) it was 33.6 µM (active); in test [14], 1.42 µM (active); in test [3] it was 80.1 µM (active). In addition, the AC50 in test [5] was 2.38 µM (active); in [6], 81.6 µM (active); in test [7], 52.6 µM (active); in [8] it was 31.8 µM (active); in test [9], 25.2 µM (active); in test [10] it was 80.5 µM (active). Besides, the AC50 in test [12] was 56.5 nM (active). The compound was classed as inactive (in test [4]; with CYP3A5 (gene 1577); in [11]; in test [13]).

Turning to `CCCCN1C(=O)[C@@H]([C@H](O)C2CCCCC2)NC(=O)C12CCN(Cc1ccc(Oc3ccc(C(=O)O)cc3)cc1)CC2`, the AC50 is 1.94 µM (active) in test [1]; 2.02 µM (active) in test [2]; 3.24 µM (active) in the test with CYP2C8 (gene 1558); 3.86 µM (active) in the test with CYP2E1 (gene 1571); 3.66 µM (active) in test [3]; 9.39 µM (active) in test [4]. The AC50 is 2.38 µM (active) in test [6]; 1.9 µM (active) with CYP3A5 (gene 1577); 2.84 µM (active) in [7]; 3.35 µM (active) in [8]; 2.15 µM (active) in test [9]; 2.39 µM (active) in [10]. Moreover, the AC50 in [11] is 2.25 µM (active); in test [12], 4630 nM (active). Moreover, the compound was called inactive in [15], in test [5] and in [13].
